BAZ2B block – inhibitors of human BAZ2B bromodomain | Q9UIF8 | AlphaScreen BAZ2B-H3K14Ac peptide displacement | Potency, µM (titrated, usually from 114 µM), most hits filed as inhibitors | hit rate 4.4% among 360,000; further: nearly all actives have a fitted effect of over 60% in size
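In this displacement format the biotinylated H3(5-23) peptide acetylated at Lys14 serves as ligand at 50 nM, with BAZ2B at 50 nM in PBS pH 7.4 containing 0.01% Tween-20. Donor and acceptor beads are 10 ug/mL final.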
HP1b chromo inh – inhibitors of HP1-beta chromodomain binding to methylated histone tails. AlphaScreen HP1-beta / biotin-H3K9me3 peptide binding. Potency, µM (series often up to 114 µM), most hits filed as inhibitors. hit rate 0.56% among 390,000; further: nearly all actives have a fitted effect of over 70% in size
Target sequence (P83916 whole entry, looked up): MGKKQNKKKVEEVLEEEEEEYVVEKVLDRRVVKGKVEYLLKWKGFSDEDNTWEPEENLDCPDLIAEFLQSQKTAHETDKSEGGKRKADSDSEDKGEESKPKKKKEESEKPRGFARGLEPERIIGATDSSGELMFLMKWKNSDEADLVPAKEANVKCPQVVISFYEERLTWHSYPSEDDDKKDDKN
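HP1-beta protein (50 nM final) preincubated 30 min at room temperature with biotinylated H3(1-18)K9me3 peptide (50 nM) in PBS pH 7.4, 0.01% Tween-20, then compound added for 30 min. AlphaScreen streptavidin donor/nickel chelate acceptor beads (10 ug/mL final), 30 min dark, luminescence read.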
G9a inh – G9a (human) methyltransferase inhibition | G9a H3K9 monomethylation, AlphaScreen, 2 h | Potency, µM (doses to about 102 µM), usual class: inhibitors | hit rate 8.8% among 350,000 | Q96KQ7; further: nearly all actives have a fitted effect of over 75% in size
Target sequence (Q96KQ7 913-1193 limits assumed): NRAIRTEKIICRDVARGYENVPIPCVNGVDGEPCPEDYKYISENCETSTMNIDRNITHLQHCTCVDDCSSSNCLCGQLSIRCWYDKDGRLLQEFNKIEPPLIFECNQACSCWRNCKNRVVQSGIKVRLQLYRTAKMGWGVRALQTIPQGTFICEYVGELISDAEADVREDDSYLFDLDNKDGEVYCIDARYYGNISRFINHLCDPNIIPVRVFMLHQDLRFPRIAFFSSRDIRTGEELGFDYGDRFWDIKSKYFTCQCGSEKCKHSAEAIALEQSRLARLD
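Enzyme 20 nM + cpd, 15 min RT; add b-H3K9 pep 500 nM / SAM 20 uM; 2 h RT; anti-H3K9me1 Ab 0.5 ug/mL + SA donor / anti-rabbit acceptor beads 20 ug/mL each, 10 min; AlphaScreen read.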
Sfp PPTase inh – Sfp phosphopantetheinyl transferase inhibition; Q9F4F7; hit rate 3.5% among 310,000; Potency, µM, hits mostly inhibitors; Biochemical Sfp PPTase activity, qHTS; AID 1490;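 further: the enzyme is Sfp with the accession as filed and its product quenches rhodamine fluorescence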
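Step 1, compound plus 15 nM Sfp-PPTase, 15 min, room temperature. Step 2, add rhodamine-CoA (5 uM) and BHQ-2-YbbR (12.5 uM). Step 3, read 525/598 nm fluorescence at 0 and 30 min.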
JMJD2A Tudor – blocks the human JMJD2A Tudor domain; O75164; AlphaScreen JMJD2A-Tudor / H3K4me3 peptide binding; Potency, µM (highest dose often 114 µM), hits mostly inhibitors; hit rate 4.4% among 390,000; further: nearly all actives have a fitted effect of over 50% in size
Each line names hits and unclear results; the compound was inactive in the other large screens. Rows were chosen to be rich in hits. Some 12% of all compounds tested hit in one or more screens of this group. The call rests on the fitted dose curve; in most records, active means well fitted curve in the direction sought with a large enough effect; inconclusive means small, poorly fitted or top-dose-only effect, or another doubt; inactive means no such curve, though single readings can be large; an effect the other way counts as inactive or inconclusive.

CCC(C)N1CCN(C(=O)c2cc(OC)cc(OC)c2)CC1 (stereo not given)	BAZ2B block 79µM, HP1b chromo inh inconclusive, JMJD2A Tudor 20µM (no result: G9a inh)
COc1ccc2c(c1)C1=NN(/C(C)=C/C(C)=O)C(c3ccc(F)cc3)C1CC2 (stereo not given)	JMJD2A Tudor inconclusive
COCCNS(=O)(=O)c1ccc2c(c1)n(C)c(=O)n2C	G9a inh 4.5µM
CCN(CC)CCn1c2ccccc2c2cnc(N)c(C#N)c21	G9a inh 35µM
Cn1c(O)c(N=NC(=O)CNC(=O)c2ccccc2)c2ccccc21	none
COC(=O)CSc1nc2ccc(C)cc2[nH]1	G9a inh 28µM
Cc1nn(C)c(Oc2cccc(C(F)(F)F)c2)c1C=O	none
CC1CCC(C(=O)c2c(O)c3ccccc3oc2=O)CC1 (stereo not given)	G9a inh 50.1µM
CCN1c2ccccc2N(C)C1(C)c1ccccc1 (stereo not given)	BAZ2B block 28µM, HP1b chromo inh 32µM, G9a inh 2.5µM, Sfp PPTase inh 32µM, JMJD2A Tudor 8.9µM
Cc1ccc(CN2C(=O)N/C(=C\c3ccc(N4CCOCC4)cc3)C2=O)cc1	none
COc1ccc(C2(c3ccc(OC)cc3)NC(=O)N(CC(=O)N(C)C)C2=O)cc1	none
CCOc1ccc(CNc2ccc(N3CCN(Cc4ccccc4)CC3)cc2)cc1	BAZ2B block 8.9µM, HP1b chromo inh inconclusive, JMJD2A Tudor 8.9µM (no result: G9a inh)
Cc1ccc(-c2csc(Nc3ccc(S(N)(=O)=O)cc3)n2)o1	BAZ2B block 45µM, HP1b chromo inh inconclusive, G9a inh 4.5µM, Sfp PPTase inh 10µM, JMJD2A Tudor 56µM
CC(C)c1ccccc1-n1cc[nH]c1=S	BAZ2B block inconclusive, G9a inh 3.98µM, Sfp PPTase inh inconclusive, JMJD2A Tudor 22.4µM
Cc1[nH]n(S(=O)(=O)c2ccccc2)c(=O)c1N=Nc1cccc(Cl)c1	none (no result: G9a inh)
CC[n+]1c(C)sc2cc(OC)ccc21	G9a inh 25µM
CC(C)OCCCn1c(=O)c2ccccc2n2c(-c3ccccc3)nnc12	BAZ2B block 50.1µM, G9a inh inconclusive, JMJD2A Tudor 50.1µM (no result: Sfp PPTase inh)
O=C(c1ccncc1)N1CCN(C2CCCCC2)CC1	BAZ2B block 50.1µM, HP1b chromo inh inconclusive, G9a inh 15.8µM, JMJD2A Tudor 1.12µM
CC(C)(C)c1cccc(S(=O)(=O)N2CCN(c3nc(-c4cccs4)nc4ccccc34)CC2)c1	none (no result: BAZ2B block, G9a inh, Sfp PPTase inh)
CC(C)C(=O)NC(c1ccc(N(C)C)cc1)c1c(O)ccc2ccccc12 (stereo not given)	G9a inh 2.2µM
O=C1CCCC/C1=N\Nc1ccc(OCc2ccccc2)cc1	G9a inh 40µM
COc1ccc(/C=N/NC(=O)CNC(=O)COc2ccccc2)cc1	none
Cc1cccc(C(=O)OC2CCOC2=O)c1O (stereo not given)	none
CC(=O)c1ccc(N2CCN(c3ccnc4cc(Cl)ccc34)CC2)cc1	BAZ2B block inconclusive
Cc1ccc(NC(=O)C(c2ccccc2)N2CCN(CC(=O)NC3CC3)CC2)cc1 (stereo not given)	none (no result: Sfp PPTase inh)
COC(=O)CC(=O)O[C@H]1C=C[C@@H](NC(=O)OC(C)(C)C)C1	none (no result: BAZ2B block, G9a inh, Sfp PPTase inh)
COC(=O)CC1C(C)(C)C2(O)OC34CC2C(=O)[C@@]1(C)C3CC[C@]1(C)C4=CC(=O)OC1c1ccoc1 (stereo not given in full)	none (no result: BAZ2B block, HP1b chromo inh, JMJD2A Tudor)
O=C(CSc1nc(=O)n2ccccc2n1)Nc1cccc2ccccc12	G9a inh 50.1µM, JMJD2A Tudor inconclusive (no result: Sfp PPTase inh)
COc1ccc(C)cc1NC(=O)c1c(C(=O)Nc2cccc(C)c2C)sc2nc(C)cc(=O)n12	none (no result: Sfp PPTase inh)
CC(/C=C/C=C(\C)C(=O)O[C@@H]1O[C@H](CO[C@@H]2O[C@H](CO)[C@@H](O)[C@H](O)[C@H]2O)[C@@H](O)[C@H](O)[C@H]1O)=C\C=C\C=C(C)\C=C\C=C(/C)C(=O)O[C@@H]1O[C@H](CO[C@@H]2O[C@H](CO)[C@@H](O)[C@H](O)[C@H]2O)[C@@H](O)[C@H](O)[C@H]1O	G9a inh 17.8µM (no result: BAZ2B block, HP1b chromo inh, JMJD2A Tudor)
CCn1c(C)c(C(=O)c2ccccc2)c(C#N)c1C(=O)O	none
CCN(CC)c1ccc(NC(=O)CN2C(=O)CSc3ncccc32)c(C)c1	G9a inh 79µM
O=C(O)c1ccc(N/N=C/c2cccc3cccnc23)cc1	BAZ2B block 71µM (no result: G9a inh)
Oc1ccc(-c2csc(-c3cccnc3)n2)cc1O	BAZ2B block 45µM, HP1b chromo inh 79µM, Sfp PPTase inh inconclusive, JMJD2A Tudor 7.1µM (no result: G9a inh)
Cc1nn(-c2ccccc2)c(C)c1C(=O)OC(C)C(=O)NC1CCCCC1C (stereo not given)	G9a inh inconclusive (no result: Sfp PPTase inh)
COc1ccc(/C=C(\C#N)C(=O)NCc2ccccc2)cc1O	none
CC1(C)CC(=O)C2=C(C1)NC1=C(C(=O)c3ccccc31)C2c1ccccc1 (stereo not given)	BAZ2B block 32µM, HP1b chromo inh 50µM, G9a inh 20µM, JMJD2A Tudor 40µM
C/C(=N\NC(=O)c1cccc(N/N=C(\C)c2cc(O)ccc2O)c1)c1cc(O)ccc1O	BAZ2B block 11µM, HP1b chromo inh inconclusive, G9a inh inconclusive, JMJD2A Tudor 13µM
O=C(Nc1cccc(C(F)(F)F)c1)c1cccc(NS(=O)(=O)c2ccc(O)c(C(=O)O)c2)c1	G9a inh inconclusive, JMJD2A Tudor 56.2µM
COC(=O)C(C)Sc1nc2c([nH]c3ccccc32)c(=O)n1C (stereo not given)	G9a inh inconclusive, Sfp PPTase inh 50µM
O=C1OC(c2ccccc2)=C/C1=C/N1CCOCC1	G9a inh 8.91µM, Sfp PPTase inh 20µM
CCOC(=O)c1cccc(Nc2nc(C(=O)OCC)nc3ccccc23)c1	none (no result: Sfp PPTase inh)
O=C(O)c1ccc(Nc2ncc([N+](=O)[O-])cc2[N+](=O)[O-])cc1	BAZ2B block inconclusive, G9a inh 44.7µM
CCCCC/C=C\C/C=C\C/C=C\C/C=C\CCCCCC(=O)NCC(=O)O	none (no result: BAZ2B block, HP1b chromo inh, G9a inh, JMJD2A Tudor)
c1ccc(COc2ccccc2CNC23CC4CC(CC(C4)C2)C3)cc1	Sfp PPTase inh 56µM
Cc1cc(C(=O)COC(=O)c2ccc(F)cc2F)c(C)n1C1CC1	none (no result: Sfp PPTase inh)
CC1(C)Cc2c(sc(NC(=O)C(C)(C)C)c2C#N)C(C)(C)N1	none
O=[N+]([O-])c1ccc(NN=Cc2cccc(O)c2)nc1	none (no result: BAZ2B block, G9a inh, Sfp PPTase inh)
COc1ccc(-c2c(C)nn3c(C(F)(F)F)cc(-c4ccc(Br)cc4)nc23)cc1	BAZ2B block inconclusive, G9a inh inconclusive, JMJD2A Tudor inconclusive (no result: Sfp PPTase inh)

Screening data (PubChem)
